Compounds with a hit are over-represented: about 7.5% of the library has one in this group of screens.
Luc counter: Kinase-Glo luciferase inhibition (counter-screen); 200,000 tested, 0.28% active; Kinase-Glo luciferase, ATP luminescence, 8 min; Potency, µM (series often up to 38.3 µM), hits mostly inhibitors; AID 1379; Q27757; further: nearly all actives have a fitted effect of over 60% in size
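Luminescence was the read-out, taken after 8-minute incubation at ambient temperature. Luciferase turned over luciferin with 10 uM ATP in imidazole pH 7.2 buffer containing KCl, MgCl2, Tween 20 and BSA.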
SMN2 splice enh: SMN2 splice variant enhancement | HEK293 SMN2-luciferase splicing reporter, luminescence, 30-36 h | Potency, µM (doses to about 46.1 µM), usual class: activators | 210,000 tested, 2.8% active | AID 1458; further: nearly all actives have a fitted effect of over 55% in size
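HEK293 cells carry an SMN2 […]–luciferase reporter in which exon 7 inclusion puts luciferase in frame. Cells were plated 10-12 h before compound addition, then incubated 30-36 h at 37C. ONE-Glo luminescence was read; sodium butyrate at 4.5 mM final served as control.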
FLuc modulator: counter-screen for miR-21 project: firefly luciferase inhibitors or activators | P08659 | purified FLuc, Km substrates, luminescence inhibition | Potency, µM (titrated, usually from 57.5 µM), most hits filed as inhibitors | AID 588342 | 360,000 tested, 6.9% active; further: nearly all actives have a fitted effect of over 55% in size
Target sequence (P08659 whole entry, looked up): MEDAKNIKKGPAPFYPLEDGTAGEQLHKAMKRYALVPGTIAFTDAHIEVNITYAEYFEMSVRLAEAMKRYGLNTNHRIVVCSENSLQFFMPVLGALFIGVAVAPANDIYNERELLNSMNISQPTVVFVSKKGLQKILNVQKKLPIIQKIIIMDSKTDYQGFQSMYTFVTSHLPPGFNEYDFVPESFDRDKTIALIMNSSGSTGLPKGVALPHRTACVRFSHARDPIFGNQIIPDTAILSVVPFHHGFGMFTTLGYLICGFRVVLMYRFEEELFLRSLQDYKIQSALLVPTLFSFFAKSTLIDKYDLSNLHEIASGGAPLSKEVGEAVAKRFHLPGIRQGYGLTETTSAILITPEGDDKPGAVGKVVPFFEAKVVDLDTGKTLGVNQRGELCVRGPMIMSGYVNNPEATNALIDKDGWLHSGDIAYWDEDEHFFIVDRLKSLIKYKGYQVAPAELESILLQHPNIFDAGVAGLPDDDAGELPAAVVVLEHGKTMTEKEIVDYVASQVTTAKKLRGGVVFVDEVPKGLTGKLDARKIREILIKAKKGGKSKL
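Purified P. pyralis luciferase (10nM final) with 10uM D-luciferin and 10uM ATP (Km levels) in 50mM Tris acetate pH 7.5, 10mM Mg acetate, 0.01% Tween-20, 0.05% BSA; qHTS 6-point titration, ~60 µM downward; luminescence read.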
NPC1 prom act: activators of NPC1 promoter; Huh7 NPC1 promoter luciferase reporter, 24 h; Potency, µM (titrated, usually from 9.22 µM), actives largely listed as activators; 320,000 tested, 2.4% active; AID 485313; further: nearly all actives have a fitted effect of over 60% in size
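In 1536-well qHTS, Huh7 cells harboring an NPC1 promoter–luciferase construct received compound for 24 h; activation was quantified by luminescence following luciferase reagent addition.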
ELG1 genotox: genotoxicity induction in ELG1-luciferase HEK293T cells; HEK293T ELG1-luciferase reporter, luminescence, 16 h; 330,000 tested, 1.3% active; AID 504466; Potency, µM (top dose mostly 46 µM), hits mostly activators; further: nearly all actives have a fitted effect of over 60% in size
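16 hr compound incubation (37 °C, 5% CO2) of HEK293T cells carrying luciferase-tagged ELG1; luciferase then measured by ONE-Glo luminescence after 30 min at RT.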
Rab9 promoter act: activates the Rab9 promoter | Huh7 Rab9 promoter-luciferase reporter, luminescence, 24 h | Potency, µM (series often up to 9.22 µM), usual class: activators | AID 485297 | 320,000 tested, 2.8% active; further: nearly all actives have a fitted effect of over 60% in size
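Using Huh7 cells stably transfected with Rab9 promoter–luciferase, compounds were incubated 24 h at 37 °C, 5% CO2; luciferase luminescence was read 10 min after reagent addition.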
A number is an active result; - = inactive; ? = inconclusive; . = not tested or not shown; [ ] = another dose, or the depositor's remark. The call rests on the fitted dose curve; in most records, active means well fitted curve in the direction sought with a large enough effect; inconclusive means small, poorly fitted or top-dose-only effect, or another doubt; inactive means no such curve, though single readings can be large; an effect the other way counts as inactive or inconclusive.

SMILES	Luc counter	SMN2 splice enh	FLuc modulator	NPC1 prom act	ELG1 genotox	Rab9 promoter act
O=C(Nc1nc2c(s1)CCCC2)C1CCCN1C(=O)c1cccs1 (centres undefined)	-	-	-	-	-	-
CN(C)c1ccc(/C=N/NC(=O)c2ccc(NC(=O)c3ccccc3)cc2)cc1	.	.	-	-	-	-
CCc1ccccc1NC(=O)c1cc(S(=O)(=O)N2CCCC2)cn1C	.	.	-	.	.	.
Fc1cccc(CSc2ccc(-c3cccs3)nn2)c1	.	.	9.53µM	.	.	.
Cc1[nH]c2ccccc2c1-c1csc(N)n1	.	.	-	-	-	-
C/C(=N/NS(=O)(=O)c1ccc(Cl)cc1)c1cccc(NC(=O)c2ccc(Cl)cc2Cl)c1	-	-	17µM	-	-	-
Cc1cccc2cc(-c3nc4ccc(C(=O)O)cc4[nH]3)c(=O)oc12	.	.	0.43µM	?	?	?
c1ccc(CNCc2ccco2)cc1	.	.	-	-	-	-
COc1cc2c(cc1OC)-c1c(oc3cc(O)cc(O)c3c1=O)CO2	-	-	.	.	.	.
Cc1cc(Cl)ccc1OCCCC(=O)NN	-	-	-	-	-	-
CC1Cc2cc(S(=O)(=O)N3CCN(c4ccccc4)CC3)ccc2N1C(=O)C1CC1 (centres undefined)	.	.	-	-	-	-
CCCCN1C(=O)C(=O)N(c2ccccc2)C1=S	-	11.2µM	12µM	3.16µM	?	3.55µM
CCOC(=O)N1CCC(NC(=O)c2ccc3c(c2)N(Cc2cc(C)ccc2C)C(=O)c2ccccc2S3(=O)=O)CC1	.	-	-	.	.	.
Nc1c2c(nc3sc4c(c13)CCCCC4)CCCCC2	-	?	1.7µM	1.4µM	?	1.6µM
COc1ccccc1C(=O)Nc1ccc(OCC(=O)N2CC(C)CC(C)C2)cc1 (centres undefined)	.	.	10.7µM	-	-	-
COc1ccc(/C=N/N2C(=O)CSC2=S)cc1	-	-	?	.	.	.
O=C(c1ccc(F)cc1)c1ccc(N2CCCC2)cc1	-	.	12µM	?	14µM	?
O=C(Nc1cccc(-c2cnc3ccccc3n2)c1)c1ccc(Cl)cc1	-	-	-	-	-	-
C(=N\c1nc2ccccc2n1CCN1CCCCC1)/c1ccc2c(c1)OCO2	-	-	-	-	-	-
O=C(/C=C/c1cccc(Br)c1)c1ccc2c(c1)OCO2	.	.	10.7µM	-	?	-
Nc1nc(-c2cccc(F)c2)cs1	-	.	-	-	-	-
CCC(C)NC(=O)CSc1nnc(-c2cc(-c3ccc(C)cc3)nc3ccccc23)n1N (centres undefined)	-	-	10.7µM	-	-	-
O=C(O)c1ccccc1N/N=C/c1cc(Br)cc(Br)c1O	.	.	7.57µM	1.58µM	?	1.41µM
C/C(=N\NC(=O)c1nn(C)cc1Br)c1cccc(NC(=O)c2ccncc2)c1	-	-	12µM	-	-	-
COc1ccccc1CNc1ccc(-c2nc(C(C)C)no2)cc1[N+](=O)[O-]	.	.	12µM	.	.	.
SMILES	Luc counter	SMN2 splice enh	FLuc modulator	NPC1 prom act	ELG1 genotox	Rab9 promoter act
CC1CCc2c(C(=O)Nc3nccs3)csc2C1 (centres undefined)	-	?	4.8µM	?	?	?
CCc1[nH]nc(C(=O)N/N=C/c2ccncc2)c1C	.	.	11µM	2.8µM	23µM	3.2µM
COc1ccc(CCNC(=O)c2cccc(Nc3nc4ccccc4nc3-n3nc(C)cc3C)c2)cc1OC	.	-	-	.	.	.
Cc1ccc(CSc2nc3ccc(NC(=O)COc4ccccc4F)cc3s2)cc1	.	.	-	.	.	.
CN(C)S(=O)(=O)c1ccc(C(=O)NCCSc2ccc(Br)cc2)cc1	-	-	-	-	-	-
COc1ccccc1N1CCN(/N=C\c2ccc(C)o2)CC1	-	11µM	21µM	3.5µM	?	3.2µM
COc1cc(/C=C2\SC(=S)N(NS(=O)(=O)c3ccccc3)C2=O)ccc1O	.	.	?	-	-	-
Nn1c(SCc2cn3cc(Cl)ccc3n2)nnc1-c1ccncc1	-	-	-	-	-	-
COc1ccc(NC(=O)Cn2c(=O)cc(C)c3c(C)nn(C)c32)cc1	.	.	-	.	.	.
COc1ccc(NC(=O)C2=C(C)Nc3ncnn3C2c2ccc[nH]2)cc1 (centres undefined)	.	.	-	.	.	.
CC1=C(/C=C/C(C)=C/C=C/C(C)=C/C=C/C=C(C)/C=C/C=C(C)/C=C/C2=C(C)C(=O)C(O)CC2(C)C)C(C)(C)CC(O)C1=O (centres undefined)	-	-	.	.	.	.
Cc1ccc(NC(=O)CSCC(=O)Nc2cc(Cl)ccc2N2CCOCC2)cc1	.	.	-	-	-	-
CCn1cnc2cc(NCc3ccncc3)ccc21	-	.	-[2.3 µM]	-	-	-

Screens deposited in PubChem by National Center for Advancing Translational Sciences (NCATS).
